These results are taken from PubChem BioAssay (EPA / NIEHS).

As a reminder, the AC50 is the concentration at which the activity in the assay is half-maximal.

Each structure is given as a SMILES string. Records with an inconclusive call do not appear. The source holds several records for some structures; these can differ, active in one and inactive in another. Activity calls are given as the source filed them. Rule for the calls, unless noted: active = hit-call score of the fitted dose curve at least 0.9, where 1 is the maximum; inconclusive = response in the unintended direction; inactive = score below 0.9.

In experiment [1] the target is Agonist Androgen Response Element (ARE), AR (gene 367) (UniProt P10275). In words: OT_AR_ARELUC_AG_1440: Odyssey Thera (OT) 24-hour CHO-K1 Luciferase Assay for Agonist Androgen Response Element (ARE) (AID 2283379). Put shortly:
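Gain-of-signal reporter endpoint: cells (CHO-K1, hamster) are treated 24 h, luciferin/ATP reagent added, and luminescence compared with DMSO baseline.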

The target of experiment [2] is Bile acid receptor (Homo sapiens) (UniProt Q96RI1). In words: OT_FXR_FXRSRC1_0480: Odyssey Thera (OT) 8-hour HEK293T Protein-Complementation Assay for Farnesoid X receptor/SRC-1 Co-activator (AID 2283383). Put shortly: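 Binding of FXR to coactivator SRC-1 was read as fluorescence from a reconstituted split reporter in HEK293T cells, 8 h after chemical addition. Only increases in signal versus DMSO were fit.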
Sequence of Bile acid receptor (Homo sapiens) (Q96RI1 whole entry, looked up, the tested form may be a part): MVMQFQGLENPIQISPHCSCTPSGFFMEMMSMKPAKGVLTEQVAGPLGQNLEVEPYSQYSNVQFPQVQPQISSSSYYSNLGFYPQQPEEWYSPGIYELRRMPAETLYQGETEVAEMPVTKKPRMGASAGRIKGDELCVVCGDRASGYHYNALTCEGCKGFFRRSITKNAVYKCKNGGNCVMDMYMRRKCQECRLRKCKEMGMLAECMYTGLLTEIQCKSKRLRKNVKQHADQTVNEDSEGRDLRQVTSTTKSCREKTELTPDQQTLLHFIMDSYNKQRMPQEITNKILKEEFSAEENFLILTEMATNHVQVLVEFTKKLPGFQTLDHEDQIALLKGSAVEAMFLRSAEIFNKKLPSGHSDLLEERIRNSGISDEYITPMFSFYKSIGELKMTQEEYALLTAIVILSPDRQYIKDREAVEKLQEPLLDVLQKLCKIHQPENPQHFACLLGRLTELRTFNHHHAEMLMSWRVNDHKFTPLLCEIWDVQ

Experiment [3] deals with Retinoic acid receptor RXR-alpha (Homo sapiens) (UniProt P19793). Put plainly: OT_NURR1_NURR1RXRa_0480: Odyssey Thera (OT) 8-hour HEK293T Protein Complementation Assay for Nurr1/retinoid X receptor (RXR) (AID 2283385). In outline: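 Interaction of Nurr1 with RXRα read as reconstituted reporter fluorescence in a HEK293T fragment-complementation system, 8 h post-treatment; increase over DMSO baseline analysed.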
Sequence of Retinoic acid receptor RXR-alpha (Homo sapiens) (P19793 whole entry, looked up, the tested form may be a part): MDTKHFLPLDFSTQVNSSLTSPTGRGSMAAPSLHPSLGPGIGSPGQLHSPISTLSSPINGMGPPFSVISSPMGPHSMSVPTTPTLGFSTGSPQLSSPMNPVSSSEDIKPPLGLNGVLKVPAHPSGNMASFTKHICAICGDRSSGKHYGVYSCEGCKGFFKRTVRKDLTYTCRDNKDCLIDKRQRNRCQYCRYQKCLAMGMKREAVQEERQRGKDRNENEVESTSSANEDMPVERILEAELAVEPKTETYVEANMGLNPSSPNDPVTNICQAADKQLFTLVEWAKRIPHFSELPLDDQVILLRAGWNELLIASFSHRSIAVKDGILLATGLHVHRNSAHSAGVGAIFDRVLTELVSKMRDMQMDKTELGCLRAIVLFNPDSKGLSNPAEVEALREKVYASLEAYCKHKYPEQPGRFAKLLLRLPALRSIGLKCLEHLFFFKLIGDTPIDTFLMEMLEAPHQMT

The target is the same in experiment [4]. Put plainly: OT_NURR1_NURR1RXRa_1440: Odyssey Thera (OT) 24-hour HEK293T Protein Complementation Assay for Nurr1/retinoid X receptor (RXR) (AID 2283386). In outline: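 Gain in fluorescence, fitted relative to DMSO, reflects Nurr1–RXRα association in HEK293T cells after 24 h dosing. Bait and prey are each linked to a reporter-protein fragment that reassembles on interaction.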

For experiment [5], the target named is Peroxisome proliferator-activated receptor gamma (Homo sapiens) (UniProt P37231). In words: OT_PPARg_PPARgSRC1_0480: Odyssey Thera (OT) 8-hour Protein-Complementation Assay for Peroxisome Proliferator-activated Receptor Gamma / SRC-1 Co-activator (AID 2283387).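 Note: nuclear to cytoplasmic split Venus YFP fluorescence ratio reporting PPARg SRC-1 interaction.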 In outline:
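HEK293T transiently transfected with PPARg and SRC-1 fused to Venus YFP fragments, compounds 8 h at 37C. Fixed, Draq5-stained cells imaged; nuclear/cytoplasmic 488 nm fluorescence ratio over at least 350 cells per image; gain fitted versus DMSO.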

Experiment [6] has the same target. Put plainly: OT_PPARg_PPARgSRC1_1440: Odyssey Thera (OT) 24-hour Protein-Complementation Assay for Peroxisome Proliferator-activated Receptor Gamma/ SRC-1 Co-activator (AID 2283388). In outline: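 Readout: nuclear-to-cytoplasmic 488 nm fluorescence ratio, ≥350 cells per image, 8 images per well, after 24 h compound exposure of HEK293T expressing PPARg/SRC-1 split-YFP fusions. Activity fitted in positive direction against DMSO.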

The target in experiment [7] is Estrogen receptor beta (Homo sapiens) (UniProt Q92731). Put plainly: OT_ER_ERbERb_1440: Odyssey Thera (OT) 24-hour HEK293T Protein-Complementation Assay for Estrogen Receptor-beta/-beta Homodimer (AID 2283380).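 Note: scored as signal increase over DMSO baseline for both agonists and antagonists.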 In outline: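 HEK293T cells stably expressing ER beta LBD (aa 310-547) homodimer fragment-complementation reporter, dosed 24 h. Cells formaldehyde-fixed, Draq5-stained; gain in nuclear (agonist) or nuclear plus cytoplasmic (antagonist) fluorescence versus DMSO read by laser scanning cytometry.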
Sequence of Estrogen receptor beta (Homo sapiens) (Q92731 whole entry, looked up, the tested form may be a part): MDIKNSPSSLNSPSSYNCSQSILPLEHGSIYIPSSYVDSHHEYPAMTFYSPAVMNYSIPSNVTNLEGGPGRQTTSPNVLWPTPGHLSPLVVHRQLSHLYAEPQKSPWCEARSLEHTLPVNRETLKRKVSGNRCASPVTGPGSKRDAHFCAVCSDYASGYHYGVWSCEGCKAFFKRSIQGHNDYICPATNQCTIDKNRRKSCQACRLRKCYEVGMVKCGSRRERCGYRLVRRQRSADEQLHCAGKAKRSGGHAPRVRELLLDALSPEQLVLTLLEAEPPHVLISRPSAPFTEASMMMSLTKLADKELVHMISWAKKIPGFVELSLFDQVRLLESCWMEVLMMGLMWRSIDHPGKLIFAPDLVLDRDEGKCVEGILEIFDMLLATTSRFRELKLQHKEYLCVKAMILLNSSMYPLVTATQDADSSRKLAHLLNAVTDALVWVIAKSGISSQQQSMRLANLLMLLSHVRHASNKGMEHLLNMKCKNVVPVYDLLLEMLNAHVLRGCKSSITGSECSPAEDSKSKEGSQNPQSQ

Experiment [8] concerns the target Estrogen receptor (Homo sapiens) (UniProt P03372). In words: OT_ERa_GFPERaERE_0480: Odyssey Thera (OT) 8-hour HeLa Transcription Induction Assay for Estrogen Receptor (AID 2283381; active = hit-call score of the fitted dose curve at least 0.9, where 1 is the maximum; inactive = score below 0.9). In outline:
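Fluorescence microscopy with high-content image analysis measures ERE-driven GFP induction in HeLa cells at 8 h post-dose. Increases fitted against DMSO baseline.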

For experiment [9] the target is unchanged. In words: OT_ERa_GFPERaERE_0120: Odyssey Thera (OT) 2-hour HeLa Transcription Induction Assay for Estrogen Receptor (AID 2283382). Put shortly:
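Fluorescence-microscopy images of the GFP-ERα/ERE reporter, scored by high-content image algorithms, give the readout. HeLa exposure lasted 2 h, and only signal increase over DMSO was fitted.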

Experiment [10] concerns the target Bile acid receptor (Homo sapiens) (UniProt Q96RI1). Put plainly: OT_FXR_FXRSRC1_1440: Odyssey Thera (OT) 24-hour HEK293T Protein-Complementation Assay for Farnesoid X receptor/SRC-1 Co-activator (AID 2283384). Put shortly: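 Protein-fragment complementation: FXR and SRC-1 fused to reporter fragments that reassemble on interaction, read by fluorescence intensity. Human HEK293T cells measured 24 h post-dose; positive-direction fit versus DMSO.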

Experiment [11] in a line: CEETOX_H295R_11DCORT: CeeTox H295R High-throughput Steroidogenesis Assay for 11-Deoxycortisol (11DCORT) (AID 2283432; active = hit-call score of the fitted dose curve at least 0.9, where 1 is the maximum; inactive = score below 0.9;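 note: 11-deoxycortisol secreted into the medium measured by LC-MS/MS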). As to conditions: actives raise or lower the signal. In outline:
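H295R cells prestimulated 48 h with 10 uM forskolin, then exposed 48 h to chemical in 0.1% DMSO. 11-Deoxycortisol in medium quantified by HPLC-MS/MS after MTBE extraction; bidirectional fit versus DMSO. MTT viability read in same wells.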

Experiment [12] in a line: CEETOX_H295R_OHPREG: CeeTox H295R High-throughput Steroidogenesis Assay for OH-Pregnenolone (OHPREG) (AID 2283434; active = hit-call score of the fitted dose curve at least 0.9, where 1 is the maximum; inactive = score below 0.9). As to conditions: actives raise or lower the signal. Put shortly:
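H295R, 10 uM forskolin pre-stim 48 h; test chemical 48 h, 0.1% DMSO final. MTBE extraction, reverse-phase C18 HPLC-ESI+ MS/MS of medium. Gain/loss vs DMSO; viability by MTT in same wells.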

Experiment [13] in a line: CEETOX_H295R_OHPROG: CeeTox H295R High-throughput Steroidogenesis Assay for OH-Progesterone (OHPROG) (AID 2283435; active = hit-call score of the fitted dose curve at least 0.9, where 1 is the maximum; inactive = score below 0.9;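 for AC50: 17alpha-hydroxyprogesterone secreted into medium measured by HPLC-MS/MS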). As to conditions: actives raise or lower the signal. Put shortly:
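Medium steroid levels read by LC-MS/MS after 48 h chemical treatment (0.1% DMSO) of human adrenal H295R cells that had been forskolin-primed (10 uM, 48 h). Gain or loss fitted against DMSO; MTT cytotoxicity checked per well.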

Experiment [14] can be described thus: CEETOX_H295R_CORTIC: CeeTox H295R High-throughput Steroidogenesis Assay for Corticosterone (CORTIC) (AID 2283437; active = hit-call score of the fitted dose curve at least 0.9, where 1 is the maximum; inactive = score below 0.9;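 note: corticosterone secreted into medium quantified by mass spectrometry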;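 for AC50: human H295R adrenal cells prestimulated with forskolin before chemical exposure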). As to conditions: actives raise or lower the signal. In outline: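 48 h forskolin (10 uM) prestim, then 48 h chemical exposure, final DMSO 0.1%. Readout: corticosterone in medium by LC-MS/MS after MTBE extraction. Gain/loss fit vs DMSO; MTT viability in same wells.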

Experiment [15] is described as follows: CEETOX_H295R_CORTISOL: CeeTox H295R High-throughput Steroidogenesis Assay for Cortisol (AID 2283438; active = hit-call score of the fitted dose curve at least 0.9, where 1 is the maximum; inactive = score below 0.9). As to conditions: actives raise or lower the signal. Put shortly: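 Cortisol measured by HPLC-MS/MS after MTBE extraction of medium from H295R cells exposed 48 h to chemical (0.1% DMSO), following 48 h prestimulation with 10 uM forskolin. Viability assessed by MTT in the same wells.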

Experiment [16] can be described thus: CEETOX_H295R_DOC: CeeTox H295R High-throughput Steroidogenesis Assay for DOC (AID 2283439; active = hit-call score of the fitted dose curve at least 0.9, where 1 is the maximum; inactive = score below 0.9). As to conditions: actives raise or lower the signal. In outline: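 11-Deoxycorticosterone quantified in medium by MTBE extraction and HPLC-MS/MS after 48 h chemical exposure (0.1% DMSO) of forskolin-primed (10 uM, 48 h) H295R cells. Same-well MTT viability; data fitted bidirectionally against DMSO.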

A short description of experiment [17]: CEETOX_H295R_ESTRADIOL: CeeTox H295R High-throughput Steroidogenesis Assay for Estradiol (AID 2283440; active = hit-call score of the fitted dose curve at least 0.9, where 1 is the maximum; inactive = score below 0.9;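 note: estradiol secreted into medium quantified by LC-MS/MS after dansyl derivatisation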). As to conditions: actives raise or lower the signal. In outline:
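H295R, 48 h forskolin (10 uM) prestim → 48 h compound, 0.1% DMSO final. Estradiol in medium: MTBE extraction, dansyl chloride derivatization, LC-MS/MS. Fit bidirectional vs DMSO baseline; MTT viability in same wells.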

Experiment [18] can be described thus: CEETOX_H295R_ESTRONE: CeeTox H295R High-throughput Steroidogenesis Assay for Estrone (AID 2283441; active = hit-call score of the fitted dose curve at least 0.9, where 1 is the maximum; inactive = score below 0.9). As to conditions: actives raise or lower the signal. In outline:
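Estrone secreted into medium quantified by LC-MS/MS after dansyl chloride derivatization, following 48 h chemical exposure (0.1% DMSO final) of forskolin-prestimulated (10 uM, 48 h) H295R cells; gain or loss fitted against DMSO; MTT viability in same wells.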

Sequence of Agonist Androgen Response Element (ARE), AR (gene 367) (P10275 whole entry, looked up): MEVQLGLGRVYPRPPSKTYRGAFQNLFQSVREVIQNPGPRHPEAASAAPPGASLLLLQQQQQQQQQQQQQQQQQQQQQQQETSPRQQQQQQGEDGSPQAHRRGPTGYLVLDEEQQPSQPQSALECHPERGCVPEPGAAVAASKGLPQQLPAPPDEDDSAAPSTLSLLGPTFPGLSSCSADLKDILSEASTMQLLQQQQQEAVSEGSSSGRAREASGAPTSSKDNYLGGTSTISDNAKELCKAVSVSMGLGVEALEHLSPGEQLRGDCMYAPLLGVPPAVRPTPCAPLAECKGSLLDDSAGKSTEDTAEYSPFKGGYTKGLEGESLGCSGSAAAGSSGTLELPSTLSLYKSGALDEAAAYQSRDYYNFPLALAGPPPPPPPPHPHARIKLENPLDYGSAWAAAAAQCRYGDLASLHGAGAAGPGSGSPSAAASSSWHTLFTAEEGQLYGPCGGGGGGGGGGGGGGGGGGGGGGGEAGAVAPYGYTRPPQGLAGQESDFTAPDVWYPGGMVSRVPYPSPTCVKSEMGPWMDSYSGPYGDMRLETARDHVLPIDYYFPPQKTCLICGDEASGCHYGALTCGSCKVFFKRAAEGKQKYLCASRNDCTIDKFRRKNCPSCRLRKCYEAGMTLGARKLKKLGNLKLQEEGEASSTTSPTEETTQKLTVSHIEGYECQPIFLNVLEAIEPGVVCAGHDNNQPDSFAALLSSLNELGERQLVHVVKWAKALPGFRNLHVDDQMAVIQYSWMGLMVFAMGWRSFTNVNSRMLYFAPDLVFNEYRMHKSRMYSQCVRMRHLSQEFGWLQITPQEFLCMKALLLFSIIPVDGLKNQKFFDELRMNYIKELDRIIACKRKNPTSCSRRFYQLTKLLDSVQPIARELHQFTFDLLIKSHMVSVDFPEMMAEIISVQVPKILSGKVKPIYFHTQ
Sequence of Peroxisome proliferator-activated receptor gamma (Homo sapiens) (P37231 whole entry, looked up, the tested form may be a part): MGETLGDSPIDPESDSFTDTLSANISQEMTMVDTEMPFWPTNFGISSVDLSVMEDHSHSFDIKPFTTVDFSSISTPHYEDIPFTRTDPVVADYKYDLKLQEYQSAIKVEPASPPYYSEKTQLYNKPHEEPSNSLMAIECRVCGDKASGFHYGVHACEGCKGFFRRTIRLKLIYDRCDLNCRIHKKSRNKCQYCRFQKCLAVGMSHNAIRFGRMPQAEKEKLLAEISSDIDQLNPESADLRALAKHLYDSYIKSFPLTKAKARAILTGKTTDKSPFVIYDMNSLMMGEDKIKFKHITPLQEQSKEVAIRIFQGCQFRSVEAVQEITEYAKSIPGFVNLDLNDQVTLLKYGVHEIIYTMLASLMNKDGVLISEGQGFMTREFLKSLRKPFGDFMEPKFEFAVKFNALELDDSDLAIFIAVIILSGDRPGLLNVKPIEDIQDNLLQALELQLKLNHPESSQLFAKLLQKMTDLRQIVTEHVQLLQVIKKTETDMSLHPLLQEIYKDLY
Sequence of Estrogen receptor (Homo sapiens) (P03372 whole entry, looked up): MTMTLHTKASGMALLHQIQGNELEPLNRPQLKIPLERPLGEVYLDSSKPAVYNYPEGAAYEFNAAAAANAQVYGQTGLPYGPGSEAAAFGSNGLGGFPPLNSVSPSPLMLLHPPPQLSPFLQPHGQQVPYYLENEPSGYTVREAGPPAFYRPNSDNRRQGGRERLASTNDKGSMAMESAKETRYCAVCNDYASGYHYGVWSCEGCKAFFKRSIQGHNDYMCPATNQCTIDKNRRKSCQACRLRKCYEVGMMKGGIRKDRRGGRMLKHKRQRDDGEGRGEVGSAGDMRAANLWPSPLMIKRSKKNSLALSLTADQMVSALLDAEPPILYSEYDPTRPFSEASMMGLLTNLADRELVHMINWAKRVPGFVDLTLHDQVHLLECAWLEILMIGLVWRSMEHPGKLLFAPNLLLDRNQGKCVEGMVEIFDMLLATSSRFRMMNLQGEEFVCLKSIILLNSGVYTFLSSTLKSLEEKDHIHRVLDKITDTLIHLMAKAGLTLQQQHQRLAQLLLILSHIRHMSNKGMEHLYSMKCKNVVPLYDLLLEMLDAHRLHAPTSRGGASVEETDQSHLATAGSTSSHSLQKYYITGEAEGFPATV

Take `CCCCC(CC)COC(=O)c1ccc(C(=O)OCC(CC)CCCC)cc1` (stereo unspecified): the molecule was called inactive in experiment [1], in experiment [2], in experiment [3], in experiment [4], in experiment [5] and in experiment [6].

With `Cn1c(=O)cc(Oc2ccc(F)cc2F)c2cnc(NCC(C)(C)O)nc21`, the outcome in experiment [7], in [8], in experiment [9], in experiment [2], in [10] and in experiment [4] was inactive. The result in [5], in [6], in experiment [12], in [13], in [14] and in experiment [15] was inactive. Moreover, the molecule was classed as inactive in [16], in experiment [17] and in [18]. The AC50 in experiment [11] is 8.38 µM (active).

Take `CC[C@H](C)C(=O)O[C@H]1C[C@@H](C)C=C2C=C[C@H](C)[C@H](CC[C@@H]3C[C@@H](O)CC(=O)O3)[C@H]21`: the call in experiment [7], in experiment [8], in experiment [9], in experiment [3], in experiment [4] and in experiment [5] was inactive. In addition, the call in [6], in [15], in [17] and in experiment [18] was inactive. Besides, the AC50 is 32 µM (active) in experiment [2]; 34.8 µM (active) in [10]; 2.84 µM (active) in [11]; 0.026 µM (active) in experiment [12]; 2.96 µM (active) in [13]; 0.094 µM (active) in [14]. The AC50 in experiment [16] is 0.641 µM (active).

Consider `CC(C)=CCCC(C)CCO` (stereo unspecified), for which the outcome in experiment [1], in experiment [7], in experiment [8], in experiment [9], in experiment [3] and in experiment [4] was inactive. For the same molecule, the molecule was classed as inactive in experiment [5] and in experiment [6]. Moreover, the AC50 in experiment [3] is 90.2 µM (active).

Turning to `CC(C)=CCC/C(C)=C\CO`, the molecule was called inactive in experiment [1], in experiment [2], in experiment [10], in [3], in experiment [4] and in [5]. Moreover, the molecule was classed as inactive in experiment [6].

For `O=C(CCCCCCCCc1cccnc1)N1CCC(C=C(c2ccccc2)c2ccccc2)CC1`, the molecule was called inactive in experiment [1], in experiment [3], in [5] and in [6]. The AC50 in experiment [7] is 11.9 µM (active); in experiment [4], 12 µM (active).

Regarding `O=P(OC(CCl)CCl)(OC(CCl)CCl)OC(CCl)CCl`, the molecule was called inactive in experiment [7], in experiment [8], in experiment [9], in experiment [3], in experiment [4] and in experiment [5]. In experiment [6], the molecule was classed as inactive.

For `Nc1nc2ncc(CNc3ccc(C(=O)N[C@@H](CCC(=O)O)C(=O)O)cc3)nc2c(=O)[nH]1`, the call in experiment [1], in experiment [7], in experiment [3], in [4], in experiment [5] and in experiment [6] was inactive.

`C=CC(=C)CCC=C(C)C`: the molecule was classed as inactive in experiment [7], in [8], in [9], in experiment [3], in experiment [4] and in [5]. Moreover, in experiment [6], the result was inactive.
